Here are results for 68 compounds from ChEMBL document CHEMBL4513216, “Probing the Open Global Health Chemical Diversity Library for Multistage-Active Starting Points for Next-Generation Antimalarials” (ACS Infect Dis, 2020).

The campaign covered roughly 69,000 compounds. About 8,600 (12%) showed an effect of 50% or more. The entries come from a sample that favours strong results as a whole.

The subject of this test is Plasmodium berghei. As to the kind of experiment: Screen against P. berghei liver stage (PbLuc), transformed with Luciferase, at 10uM. The class given is functional, HepG2. To be noted: tested at 10 uM.
`COCC(=O)N1C[C@@H](OCc2cccnc2)[C@H]2OCCC[C@@H]21`: the INHIBITION was 26.5%. `CC(C)(C)c1nc(CN(Cc2cccs2)CC2CCCO2)no1` (stereo not drawn): the INHIBITION worked out at 11.2%. Next, `Cn1c(CN2CCCC2)nnc1C1CCCN(C(=O)CN2CCCC2)C1` (stereo not drawn): 21.2%. For `Cc1csc(N2CCN(C(=O)c3ccc(C)s3)CC2)n1`, the INHIBITION was 2.3%. As for `CCn1nc(C)c2nc(C)nc(NCCc3ccc(C)cc3)c21`, the INHIBITION was determined as 62.7%.

On to `CC(=O)N1N=C(c2ccccc2)OC1C(=O)NCC(=O)OC(C)(C)C` (stereo not drawn), for which the INHIBITION worked out at 28.3%. Next, `Cc1ccc(N2CCCC(NCC(=O)Nc3cc(C)nn3C)C2)nn1` (stereo not drawn): 21%. Under `Cc1ccccc1S(=O)(=O)N1CCC(c2[nH]ncc2C)C1` (stereo not drawn) stands 11.1%; under `Cc1ccsc1CNC(=O)NC1CCCc2c1cnn2CCO` (stereo not drawn), 13.4%; under `CC1c2ncc(COCC3CCOCC3)n2CCN1C(=O)c1ccco1` (stereo not drawn), 47.2%. Next, `Cn1nc(C(=O)N2CCCC2)c2c1CN(CC1CCOCC1)C2`: 21.6%.

`OCc1cc2ccccc2nc1NC1CC=CC1`: the INHIBITION came out at 62.8%. For the compound `CN(C)c1ncccc1CNC(=O)NCCN(C)C1CCCC1`, the INHIBITION is recorded as 28.8%.

Regarding `CN(C)S(=O)(=O)N1C[C@@H]2C[C@H](C(=O)Nc3ccccc3)[C@H](C1)O2`, the INHIBITION was found to be -22.5%. On to `Cc1noc(C)c1CN1CCCC2(CCN(CC3CCCC3)C2)C1` (stereo not drawn), for which the INHIBITION came to 49.4%. Regarding `Cc1ccc(C(=O)NS(C)(=O)=O)cc1-n1cccc1`, the INHIBITION is given as 5.23%. On to `O=C(CNC(=O)c1cnccn1)Nc1ncc[nH]1`, for which the INHIBITION stood at 71.2%. Next, `COCCN(CCOC)C(=O)c1cccc(Cn2nc(C)cc2C)c1`: 11.1%; `Cc1nc(CN2Cc3nccn3CC(COCC3CC3)C2)cs1` (stereo not drawn): 41.2%; `Cc1nc2sccn2c1CN(CCCN(C)C)Cc1ccccn1`: -12.5%. Under `CS(=O)(=O)CCNC(=O)N1CC2(CCCC2)c2ccccc21` stands -8.91%; under `CC(=O)N1C[C@H](NC(=O)c2cscn2)[C@@H]2OCCC[C@@H]21`, 42.6%. As to `CCn1ncc2c1CCCC2NCc1ccccc1N1CCOCC1` (stereo not drawn), the INHIBITION is listed as 56.4%. `CC(C)c1nccc(CN(C)Cc2cnn(-c3ccccc3)c2)n1`: the INHIBITION worked out at 51.7%. As for `Cc1ncc(CC(=O)N2CCCCC2CCN2CCCC2)c(=O)[nH]1` (stereo not drawn), the INHIBITION worked out at 61.8%. `COCCN1C[C@@H](c2ccccc2)[C@@]2(CCN(CC(=O)N(C)C)C2=O)C1`: the INHIBITION is recorded as -4.82%. `Cc1cc(C)c(CNc2cnc3ccccc3n2)c(=O)[nH]1`: the INHIBITION stood at -1.35%.

Turning to `CC(C)n1nccc1NC(=O)CN1CCc2sccc2C1`, the INHIBITION came to 49.3%. Next, `NC(CC1CCCC1)c1ccc(Oc2ccccc2)cc1` (stereo not drawn): 80.1%; `CCNc1cc2c(nn1)CCN(C(=O)Cc1ccc(C)s1)C2`: 37.4%. For `Cn1cc(CN2CCCC(CCc3c(F)cccc3F)C2)cn1` (stereo not drawn), the INHIBITION was found to be 30.5%. As to `COc1cccc(Cc2nc3c([nH]2)CC(C)(C)CNC3=O)c1OC`, the INHIBITION came to 55.5%. Regarding `CC(C)NC(=O)CCNC(=O)c1cnc(Cc2ccc(F)cc2)s1`, the INHIBITION is given as 10.6%. In the case of `CCN1CCN(C(=O)c2cccc(CN3CCOCC3)c2)CC1`, the INHIBITION stood at -14.8%. Next, `CN(C)[C@@H]1CCN(C(=O)c2ccsc2)[C@H]1Cc1cnn(C)c1`: 48.3%. Under `O=C(NCCc1c[nH]cn1)c1ccc2c(c1)C(=O)N(C1CC1)C2=O` stands -36.3%. Under `Cc1nn(C)c(Cl)c1C(=O)NCC1(C(N)=O)CCOCC1` stands 27.5%; under `Cn1cc(S(=O)(=O)NCCc2ccsc2)cn1`, 70.9%; under `COCCC(=O)N1CCC(c2cc3ncc(C)nc3[nH]2)CC1`, 15.9%.

Take `COc1cccc(C2SCC(=O)Nc3ccsc32)c1` (stereo not drawn): the INHIBITION is recorded as 3.68%.

Take `O=C1NCC2(CCCN(C(=O)c3ccc4c(c3)CCCO4)CC2)O1` (stereo not drawn): the INHIBITION is 38.3%. Next, `COCCCS(=O)(=O)N1CCN(C(C)(C)CO)CC1`: 27.65%; `O=C(O)[C@]12CCCN(Cc3ccsc3)C[C@H]1CN(c1ncccn1)C2`: -10.3%; `O=C(c1cnccn1)N(CCO)Cc1cc(Br)ccc1F`: -7.81%. For `Cc1noc(C)c1CN(C)Cn1c(=O)oc2ccccc21`, the INHIBITION came to 50.4%. Next, `CC(CNS(C)(=O)=O)c1ccc(F)c(F)c1` (stereo not drawn): 60.4%; `CCn1cc(-c2nccnc2C2CCCN(C(C)=O)C2)cn1` (stereo not drawn): -14.2%. Next, `COCc1cc(CNc2cnn(CC(F)F)c2)ccc1OC`: 38.2%; `COCCC(=O)N1CCC2(COCc3cnc(-c4ccccc4)nc32)C1` (stereo not drawn): 16.5%; `COC(=O)COn1c(SCC(=O)OC)nc2ccccc2c1=O`: 28.3%. Next, `CC(C)c1nc(C2CCCN2CCNS(C)(=O)=O)no1` (stereo not drawn): 23.8%; `Fc1cccc(CN2CCC(c3noc(-c4ccccn4)n3)CC2)c1F`: -6.73%; `CCCc1nc(NCCc2ccccc2)c2c(n1)c(C)nn2CC`: 43.7%. Regarding `O=C1[C@H]2CN(C3CCOCC3)C[C@H]2CN1Cc1ccncc1`, the INHIBITION was determined as -2.46%. Next, `Cc1cccc(N2CCOC(C(=O)O)C2)c1` (stereo not drawn): 14.7%.

For `Cc1ccc(C(N)c2cccc(S(C)(=O)=O)c2)cc1` (stereo not drawn), the INHIBITION came out at 38.7%. Next, `COc1ccc(C)cc1-n1cnnc1C1CCCN(C)C1` (stereo not drawn): 29.8%. Under `CNC(=O)COC1COC2(CCN(c3ccc(C#N)cc3)CC2)C1` (stereo not drawn) stands 64.9%; under `O=C(c1ccoc1)N1CC[C@@H]2O[C@@H](COCc3ccccn3)CC[C@@H]21`, 53.2%; under `CN(C)CCNC(=O)c1nc2c(o1)CN(C(=O)c1cccnc1)C2`, -75.3%. With `Cn1ncc2c(=O)[nH]c(CN3CCCC3Cc3ccccc3)nc21` (stereo not drawn), the INHIBITION is listed as 24%. Under `c1csc(-c2noc(CCCN3CCCC3Cn3cncn3)n2)c1` (stereo not drawn) stands -9.76%; under `Cc1cc(CN(C)C(=O)NC(C)Cc2ccco2)no1` (stereo not drawn), 34.2%; under `CC(Nc1cnn(C)c(=O)c1Cl)c1ccc(F)cc1` (stereo not drawn), 65.9%. For `CC(=O)N1CCCN(C(=O)NC(C)c2csc3ccccc23)CC1` (stereo not drawn), the INHIBITION is on record as 21.8%. As for `Cc1ccc2c(c1)C1(CCNCC1)CC2OCC1CC1` (stereo not drawn), the INHIBITION is given as -26.5%.

For `CCc1nc(CC2CN(c3ncnc4nc(C)cc(C)c34)CCO2)no1` (stereo not drawn), the INHIBITION worked out at 22%. Take `CC(=O)c1ccc(NC(=O)NCc2cccc(N(C)C)n2)cc1C`: the INHIBITION turned out to be 62.1%.
